In PubChem BioAssay (NCI):
The panel holds about 79,000 compounds, 15% with a hit somewhere; the sample as a whole holds those more often. No stated cut-off is given here; in the data, active means growth inhibition above about 70%; inactive means the rest.

Tests used:
[1] = NCI Yeast Anticancer Drug Screen. Data for the rad50 strain (AID 155);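 further: 0% = growth of vehicle-only cultures of the same strain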; conditions: S. cerevisiae rad50 strain growth inhibition; at 50.0 µM; active compounds read high
Summary of the method: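 Relative growth inhibition (compound vs vehicle) was measured in yeast with a defined repair-gene alteration.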

[2] = NCI Yeast Anticancer Drug Screen. Data for the mec2-1 strain (AID 157); conditions: S. cerevisiae mec2-1 strain, at 50.0 µM, active compounds read high
Summary of the method: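 Vehicle-treated cultures served as reference for growth inhibition of compound-exposed mec2-1 yeast.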

[3] = NCI Yeast Anticancer Drug Screen. Data for the sgs1 mgt1 strain (AID 161);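 further: 0% = growth of cultures given vehicle only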; conditions: S. cerevisiae sgs1 mgt1 strain, at 50.0 µM, active compounds read high
Summary of the method: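 Mutant yeast exposed to compound; growth scored against vehicle-only wells.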

[4] = NCI Yeast Anticancer Drug Screen. Data for the cln2 rad14 strain (AID 165);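 further: 0% = growth equal to vehicle treated cultures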; conditions: S. cerevisiae cln2 rad14 strain, at 50.0 µM, active compounds read high
Summary of the method: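 Each compound was tested on cln2 rad14 yeast. Inhibition of growth was calculated against vehicle-exposed controls.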

[5] = NCI Yeast Anticancer Drug Screen. Data for the bub3 strain (AID 167); conditions: S. cerevisiae bub3 mutant strain, at 50.0 µM, active compounds read high
Summary of the method: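 Screening used yeast with an engineered genetic alteration affecting cell cycle control. Compound-exposed cultures were compared with vehicle cultures, and reduced growth was taken as inhibition.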

[6] = NCI Yeast Anticancer Drug Screen. Data for the mlh1 rad18 strain (AID 175); conditions: S. cerevisiae mlh1 rad18 strain growth inhibition; at 50.0 µM; active compounds read high
Summary of the method: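 Vehicle-treated cultures served as the reference for growth inhibition in a yeast strain carrying DNA damage repair alterations exposed to each compound.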

Measured: growth inhibition

O=C1C2C(C(=O)N1c1ccccc1)C1([N+](=O)[O-])C=C3c4ccccc4N(C(=O)c4ccccc4)C32C2C(=O)N(c3ccccc3)C(=O)C21 (stereo not given)
inactive: [1] -24.9% | [2] 12.8% | [3] -15.4% | [4] 36.3% | [5] -6.35% | [6] -4.9%

CN(C)[C@@H]1C(=O)C(C(=O)NCN2CCN(C(=N)N=C(N)N)CC2)=C(O)[C@@]2(O)C(=O)C3=C(O)c4c(O)cccc4[C@@](C)(O)[C@H]3C[C@@H]12
inactive: [1] -0.05% | [2] 1.65% | [3] -3.2% | [4] 14.2% | [5] 10.7% | [6] -5%

Cn1c(=O)c2c(nc(CN3CCOCC3)n2C)n(C)c1=O
inactive: [1] -1.35% | [2] -11.2% | [3] 3.55% | [4] -25.4% | [5] 3.6% | [6] 7.2%

O=C1c2ccccc2C(=O)N1CNc1cccc(NCN2C(=O)c3ccccc3C2=O)n1
inactive: [1] -35.8% | [2] -22.1% | [3] -23.1% | [4] 13.4% | [5] -6.5% | [6] -34.8%

CCOC(=O)C1=C(C(=O)C(C)(C)C)C(c2ccc([N+](=O)[O-])cc2)C(C(=O)C(C)(C)C)=C(C(=O)OCC)N1
inactive: [1] 31.1% | [2] 21.4% | [3] 9.4% | [4] 27.4% | [5] 6.2% | [6] 14.3%

CNC(=O)Nc1cc2c3c(c1)CCCN3CCC2
inactive: [1] -16.8% | [2] -36.6% | [3] -9.45% | [4] -15.8% | [5] -9.55% | [6] -8.3%

O=C(Cc1ccccc1)N/N=C(/c1nc2ccc([N+](=O)[O-])cc2[nH]c1=O)C(O)c1ccco1 (stereo not given)
inactive: [1] -0.95% | [2] -9.75% | [3] -4.85% | [4] -79.2% | [5] -6.25% | [6] -2.8%

CN1C(=S)C2=C(c3ccccc3)N(C)C(=S)C2=C1c1ccccc1
inactive: [1] 6% | [2] -6.15% | [3] 10.5% | [4] 28.9% | [5] -2.3% | [6] 26.1%

C#C/C=C/CC(OC(C)=O)C1C/C=C\CC(Br)C(CC)O1 (stereo not given)
inactive: [1] 31.1% | [2] 16.5% | [3] 46% | [4] 36.1% | [5] 49% | [6] 45.3%

C[Si](C)(C)c1ccc(C(N)=O)cc1
inactive: [1] 14.4% | [2] 16.4% | [3] 3.3% | [4] 8.3% | [5] 8.65% | [6] 8.7%

Cn1c(/N=C(/N)N=C(N)N)cc(=O)n(C)c1=O
inactive: [1] 12.8% | [2] 5.45% | [3] 20.3% | [4] 34.7% | [5] 29.6% | [6] 21.8%

CCC(C)OC(=O)/C(Br)=C1/OC(=O)c2ccccc2-c2ccccc21 (stereo not given)
inactive: [1] -1.55% | [2] -15.8% | [3] -0.35% | [4] -13.4% | [5] -42.5% | [6] -7.2%

CC1=CC(O/C=C2\C(=O)OC3C=CCC23)OC1=O (stereo not given)
inactive: [1] -1.6% | [2] -32% | [3] 17.4% | [4] 4.05% | [5] -11.6% | [6] 0.55%

COC1CCC2(C)C3CCC4C(=CCC5C(C)(C)C(OC(C)=O)CCC45C)CC3(C)CCC2C1(C)C (stereo not given)
inactive: [1] 13.1% | [2] -19.4% | [3] -8.35% | [4] -20.8% | [5] 0.1% | [6] 0.2%

c1ccc2cc(-c3csc4ccccc34)ccc2c1
inactive: [1] 12.8% | [2] -16.4% | [3] 17.1% | [4] -8.05% | [5] 15.4% | [6] 9.15%

CC(C)NC(=O)c1ccccc1Sc1ccccc1CN(C)C(C)C
inactive: [1] -11.3% | [2] 5.5% | [3] 7.1% | [4] 6.55% | [5] 8.9% | [6] 6.75%

O=C(c1ccccc1)c1oc(CO)cc(=O)c1O
inactive: [1] -1% | [2] -12% | [3] -4.35% | [4] -48.1% | [5] -3.9% | [6] -16.1%

CCCCCCCCCCCCOc1ccc2ccccc2c1
inactive: [1] -7.2% | [2] 15.9% | [3] 0.85% | [4] -17.6% | [5] -6.45% | [6] -8.15%

O=C(NCc1ccccc1)NCc1ccccc1
inactive: [1] -25.5% | [2] -0.65% | [3] -2.5% | [4] -13.8% | [5] -18.4% | [6] -4.5%

NC(CS)=NCc1ccccc1
inactive: [1] 0.65% | [2] -1.35% | [3] -12.9% | [4] -86.6% | [5] 8.85% | [6] -6%
